# In the library only some 21% were active in any assay of this set; here they are far more common.
# Pf growth 96h = Primary qHTS for delayed death inhibitors of the malarial parasite plastid, 96 hour incubation. actives 6.9% (n = 320,000). P. falciparum luciferase reporter growth, 96 h. Potency, µM (doses to about 28.7 µM), inactives show at the highest dose activity change, negative = inhibition, actives largely listed as inhibitors; active means well fitted inhibition curve with a large enough effect; inconclusive means small, poorly fitted or top-dose-only effect, or another doubt; inactive means no such curve, though single readings can be large or run the other way; further: potency means the concentration at half of the fitted maximal effect; on the % scale 0 is the no-effect control and ±100 the full control effect
#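 Parasite growth measured via integrated firefly luciferase reporter in P. falciparum. Infected erythrocytes at 2% hematocrit, 0.05% parasitemia final were treated 96 hours at 37 C under 5% CO2, and luminescence was read.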
# NS1 inh = qHTS Assay for Inhibitors of Influenza NS1 Protein Function; Potency, µM (highest dose often 46.1 µM), for inactives: at the highest dose activity, positive = more growth; actives 0.4% (n = 270,000); AID 2326, 2010; further: potency means the concentration at half of the fitted maximal effect; actives are rising curves; nearly all actives have a fitted effect of over 50% in size
#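 A cell-based growth assay was used: compounds that relieve NS1-induced slow growth of budding yeast raise OD600. Assay medium was yeast nitrogen base with ammonium sulphate and -URA supplement, pH 6.0, with 2% galactose.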
# Shiga toxin inh = A qHTS for Small Molecule Inhibitors of Shiga Toxin; Vero cells, Shiga toxin protein synthesis inhibition reporter; inhibition, % at 38.7 µM; AID 2315, 2010; actives 9.2% (n = 290,000); in the data active means inhibition mostly above about 28%, no sharp cut-off; inactive means mostly below about 43%; further: 0% is about no effect
# Pf growth 48h = Primary qHTS for delayed death inhibitors of the malarial parasite plastid, 48 hour incubation; P. falciparum luciferase growth in erythrocytes, 48 h; Potency, µM (doses to about 28.7 µM), for the others: at the top dose activity change, negative = inhibition, actives largely listed as inhibitors; actives 5.9% (n = 310,000); AID 504832, 2011; active means well fitted inhibition curve with a large enough effect; inconclusive means small, poorly fitted or top-dose-only effect, or another doubt; inactive means no such curve, though single readings can be large or run the other way; further: potency means the concentration at half of the fitted maximal effect; on the % scale 0 is the no-effect control and ±100 the full control effect
#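 Parasite viability was followed by luminescence of a genomically integrated firefly luciferase. Cultures held 0.1% parasitemia at 2% hematocrit (final), incubated under 5% CO2 at 37 C.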
# CHX counter = Cycloheximide Counterscreen for Small Molecule Inhibitors of Shiga Toxin | cell reporter, cycloheximide protein synthesis inhibition counterscreen | actives 12% (n = 300,000) | AID 2314, 2010 | max response, %; in the data active means max response mostly above about 13%, no sharp cut-off; inactive means mostly below about 14%; further: read at 38.3 µM for the half of the compounds with a filed dose; 0% is about no effect
# SARS PLP yeast = qHTS of Yeast-based Assay for SARS-CoV PLP | AID 485353, 2010 | actives 0.19% (n = 330,000) | Potency, µM (doses to about 32.9 µM), for the others: at the top dose activity, positive = growth rescue, actives largely listed as activators | S. cerevisiae expressing SARS-CoV PLpro, growth rescue; further: potency means the concentration at half of the fitted maximal effect; 0% is about no effect; nearly all actives have a fitted effect of over 55% in size
# An asterisk follows results filed as active; ? = inconclusive; · = not tested or not shown; ! = not confirmed by another sample; [ ] = another dose, or the depositor's remark. Unless noted, the call rests on the fitted dose curve.
SMILES,Pf growth 96h,NS1 inh,Shiga toxin inh,Pf growth 48h,CHX counter,SARS PLP yeast
CCN(CC)CCOC(=O)/C=C/c1ccccc1OC,14.9%,6.6%,10.2,30.3%,-1.7,-18.3%
COc1ccc(C(=O)NCCNc2ccccc2[N+](=O)[O-])cc1,21.5%,-8.7%,77.0*,50.0%,32.3*,0.5%
CNc1ncc(C(=O)c2ccc(-c3ccccc3)cc2)s1,63.5%,-3.3%,63.8*,92.5%,44.5*,-2.8%
Cc1ccc(OCC(=O)Nc2ccc3c(c2)OCO3)cc1C,?,-34.7%,28.9*,19.4%,25.4*,-2.6%
CCCCCCCCNc1ccccc1S(=O)(=O)NCc1ccccc1,·,·,·,·,·,-6.9%
Cc1ccc(S(=O)(=O)NCCCN2CCOCC2)cc1C,·,-0.2%,-13.5,-10.5%,-2.3,5.4%
COc1ccc(CCNC(=O)C2CCN(S(=O)(=O)c3cccc4cccnc34)CC2)cc1OC,16.5µM*,-14.3%,-4.0,-15.0%,-1.4,-6.1%
CCOC(=O)N1CCN(C(=O)C2CCN(C(=O)c3ccc(C(C)(C)C)cc3)CC2)CC1,-17.0%,-11.3%,-11.1,9.28µM*,1.7,1.3%
O=C(c1ccccc1)c1cccc(NC(=O)c2ccco2)c1,?,-106.8%,60.4*,31.2%,24.2*,-8.0%
O=C(CSc1nnnn1-c1cccc(Cl)c1)Nc1ccc2c(c1)CCC2,1.85µM*,1.1%,-15.7,3.8%,-2.9,11.3%
Cc1c(C(=O)O)sc(=S)n1-c1ccc(Cl)cc1,-5.0%,13.4%,-2.5,-9.3%,-0.5,0.7%
COc1nc(OC)nc(N2CCC(NC(=O)C(Cc3cccc(OC)c3OC)NC(C)=O)CC2)n1 (configuration not stated),?,-3.3%,-4.0,?,-4.1,2.1%
O=C(CSc1nnnn1-c1cccnc1)Nc1cccc(Cl)c1,44.9%,-24.4%,-2.4,3.9%,4.0,0.7%
O=C(O)c1cccc(-n2cccc2/C=C/[N+](=O)[O-])c1,3.6%,-8.3%,-8.2,21.2%,11.8,3.2%
COc1ccccc1N1CCN(C(=O)C2CCN(C(=O)c3ccc(C(C)(C)C)cc3)CC2)CC1,0.0%,-34.6%,-5.3,4.65µM*,-3.5,-1.3%
Cc1nc(SCC(=O)Nc2ccc3c(c2)OCO3)c(C#N)c2c1CCCC2,·,0.6%,48.7,40.8%,-0.9,4.2%
Cc1cccc(C)c1NC(=O)c1cn(-c2ccccc2)nc1-c1ccccc1,-42.4%,-1.1%,-6.8,-23.4%,-2.1,0.3%
COc1cccc(NC(=O)c2ocnc2C)c1,16.8%,-12.1%,63.1*,78.7%,25.5*,-7.0%
CCN(CC)CCOC(=O)c1ccc(NC(=O)c2ccc(Cl)c(S(=O)(=O)N3CCCCCC3)c2)cc1,4.15µM*,·,-7.2,?,-1.3,-0.2%
CCOC(=O)CSc1n[nH]c(NC(=O)c2cccc(C(F)(F)F)c2)n1,?,14.9%,8.0,?,6.7,-11.1%
O=C(N/N=C/c1ccc(O)cc1)c1cc[n+](Cc2ccccc2)cc1,?,-15.8%,-10.8,10.7%,-3.3,13.8%
COC(=O)C1=C(c2ccc(F)cc2F)C[C@@H]2CC[C@H]1N2C(=O)NCCOc1ccccc1,4.15µM*,·,·,?,·,-19.1%
COc1ccccc1C(=O)NCCC(=O)NCc1cccs1,29.0%,·,·,11.9%,·,7.7%
Cc1nccn1-c1ccc(C=O)cc1,21.0%,3.8%,-13.8,24.0%,-2.2,0.4%
COc1cc(NS(=O)(=O)c2ccc(N/C=C\C(=O)c3ccc(F)cc3)cc2)nc(OC)n1,437.8%,16.4%,94.2*,20.4%,71.2*,?
SMILES,Pf growth 96h,NS1 inh,Shiga toxin inh,Pf growth 48h,CHX counter,SARS PLP yeast
CC1CCN(C(=O)Cn2c(=O)n(Cc3ccco3)c(=O)c3sccc32)CC1,-8.8%,7.0%,-3.5,-15.0%,-3.0,-6.0%
COc1cc(/C=C2\N=C(c3ccccc3)OC2=O)ccc1OC(C)=O,?,7.9%,-14.0,123.1%,7.5*,4.9%
O=C(C1=C[C@@H](c2ccc(Br)cc2)C[C@@H](OCCCCO)O1)N1CCN(Cc2ccc3c(c2)OCO3)CC1,4.15µM*,-14.9%,10.7,4.15µM*,1.1,-1.4%
O=C(Nc1ccc(N2CCOCC2)c(Cl)c1)c1ccccc1F,·,2.9%,109.1*,94.5%,35.2*,-14.1%
COc1ccc(C(=O)Nc2sc3c(c2C(N)=O)CCCC3)cc1OC,·,·,59.9*,·,42.1*,·
CC(=O)OCC(NC(=O)C(C)NC(=O)OC(C)(C)C)C1OC(n2cc(F)c(=O)[nH]c2=O)C(OC(C)=O)C1OC(C)=O (configuration not stated),·,·,-5.8,·,-4.1,·
O=C(CSc1nncc(=O)[nH]1)NC1CCCCC1,3.7µM*,9.0%,4.9,11.0%,-2.9,1.4%
O=C(/C=C/c1ccc2c(c1)OCO2)c1ccccn1,1.7%,-54.1%,97.0*,83.9%,71.7*,-0.5%
CCCc1cc(=O)oc2cc(C)cc(OCC(=O)Nc3ccccn3)c12,0.657µM*,5.7%,11.1,0.928µM*,20.1*,-6.9%
CNC(=S)N1CCN(c2ccc([N+](=O)[O-])cc2)CC1,13.1µM*,-1.2%,-19.7,?,2.4,-1.1%
CCOC(=O)c1ccc(N2N=C(C)/C(=C/C=C/c3ccco3)C2=O)cc1,13.1µM*,14.6%,8.5,-13.0%,0.3,2.7%
O=C(NN=C1CCCCCC1)c1ccc(Cl)s1,-20.8%,-4.8%,12.2,40.3%,9.7,-4.2%
CCOc1ccc2nc(NC(=O)C3CCCN(S(=O)(=O)c4cccc5nonc45)C3)sc2c1 (configuration not stated),?,9.6%,-15.3,·,-5.8,-0.9%
O=C(N1CCCC1)C12CC3CC(CC(C3)C1)C2,-3.1%,4.3%,31.2,11.7µM*,-1.7,?
N#Cc1ccccc1OCC(=O)N1CCN(S(=O)(=O)c2ccc(Cl)cc2)CC1,10.4µM*,·,·,?,·,-4.1%
Cc1ncsc1CCC(=O)N1CCCC(Nc2ccc(C(C)C)cc2)C1 (configuration not stated),?,-13.5%,7.0,?,-1.0,-0.4%
COc1ccccc1NC(=O)NCCCl,58.4%,-5.3%,9.8,-11.3%,-1.0,12.2%
COC(=O)c1ccc(C(=S)N2CCOCC2)cc1,-9.9%,-35.4%,-3.0,14.0%,5.7,2.9%
CC[n+]1c(C)sc2sc3ccccc3c21,?,16.3%,10.6,1.85µM*,0.5,-4.7%
Cc1cc(C)c(C#N)c(SCC(=O)Nc2ccc3c(c2)OCO3)n1,132.5%,-0.3%,28.1*,99.0%,26.0*,-2.5%
C#CCN1c2ccccc2Sc2cccnc21,0.117µM*,-2.1%,3.7,0.329µM*,-1.9,-2.1%
